G9a block: inhibitors of human histone lysine methyltransferase G9a | G9a H3K9 monomethylation, AlphaScreen, 2 h | Potency, µM (titrated, usually from 102 µM), for inactives: at the top dose activity, negative = inhibition, most hits filed as inhibitors | 350,000 tested, 8.8% active | AID 504332; further: potency means the concentration at half of the fitted maximal effect; on the % scale 0 is the no-effect control and ±100 the full control effect; nearly all actives have a fitted effect of over 75% in size
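Using a bead-based AlphaScreen, monomethylated H3K9 product from 2 h room-temperature reactions (G9a 20 nM, peptide 500 nM, SAM 20 uM) was detected with 0.5 ug/mL rabbit anti-H3K9me1 antibody.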
PI5P4K alpha inh: PI5P4K alpha (human) kinase inhibition. P48426. PI5P4Kalpha enzyme, ADP-Glo luminescence, 60 min; hits give low values. max response, %. 330,000 tested, 1.2% active. AID 652105; active means max response of -50% or lower; inconclusive means between -30% and -50%; inactive means -30% or higher; further: value at the top dose of about 77 µM; on the % scale 0 is the no-effect control and ±100 the full control effect
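PI5P4Kalpha ADP-Glo assay; 5 microM ATP final; 60 min RT reaction; HEPES pH 7.4/EGTA/CHAPS, 5% DMSO; controls lacking substrate or enzyme; luminescent end-point.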
JMJD2A Tudor inh: blocks the human JMJD2A Tudor domain. 390,000 tested, 4.4% active. Potency, µM (titrated, usually from 114 µM), for inactives: at the top dose activity change, negative = inhibition, hits mostly inhibitors. AID 504339. AlphaScreen JMJD2A-Tudor / H3K4me3 peptide binding. O75164; further: potency means the concentration at half of the fitted maximal effect; on the % scale 0 is the no-effect control and ±100 the full control effect; nearly all actives have a fitted effect of over 50% in size
BAZ2B block: inhibitors of human BAZ2B bromodomain; AID 504333; Potency, µM (series often up to 114 µM), for inactives: at the top dose activity change, negative = inhibition, actives largely listed as inhibitors; AlphaScreen BAZ2B-H3K14Ac peptide displacement; Q9UIF8; 360,000 tested, 4.4% active; further: potency means the concentration at half of the fitted maximal effect; on the % scale 0 is the no-effect control and ±100 the full control effect; nearly all actives have a fitted effect of over 60% in size
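Compounds, titrated to a top concentration of 110 uM, were incubated 30 min at room temperature with preformed BAZ2B/acetyl-K14 H3 peptide complex (50 nM each). Proximity signal was measured by AlphaScreen after 20 min with beads.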
PLK1 PBD block: PLK1 (human) polo-box domain binding inhibition; Potency, µM, inactives show max response, negative = inhibition, actives largely listed as inhibitors; Plk1 PBD binding of FITC phosphopeptide, fluorescence polarization; 360,000 tested, 2.8% active; further: potency means the concentration at half of the fitted maximal effect; series mostly up to about 57 µM; on the % scale 0 is the no-effect control and ±100 the full control effect; nearly all actives have a fitted effect of over 65% in size
HP1b chromo inh: HP1-beta chromodomain-methylated histone interaction inhibition; P83916; AlphaScreen HP1-beta / biotin-H3K9me3 peptide binding; Potency, µM (doses to about 114 µM), for inactives: top-dose activity change, negative = inhibition, actives largely listed as inhibitors; 390,000 tested, 0.56% active; further: potency means the concentration at half of the fitted maximal effect; nearly all actives have a fitted effect of over 70% in size
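AlphaScreen: HP1-beta (50 nM) preformed 30 min with biotin-H3(1-18)K9me3 peptide (50 nM) in PBS pH 7.4, 0.01% Tween-20. Compound added for 30 min at RT, then streptavidin donor/nickel chelate acceptor beads (10 ug/mL) for 30 min.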
* = called active by the depositor; ? = inconclusive; . = no result shown; [ ] = dose if it differs, or a comment. Shown are actives, neighbours in structure and some others; about 12% of the full set was active somewhere. Unless noted, the call rests on the fitted dose curve; in most records, active means well fitted curve in the direction sought with a large enough effect; inconclusive means small, poorly fitted or top-dose-only effect, or another doubt; inactive means no such curve, though single readings can be large; an effect the other way counts as inactive or inconclusive.

SMILES	G9a block	PI5P4K alpha inh	JMJD2A Tudor inh	BAZ2B block	PLK1 PBD block	HP1b chromo inh
O=C(Nc1ccc(F)cc1)c1cc(-c2ccccn2)nc2c(Cl)cccc12	.	0	9%	-1%	2%	25%
Fc1ccc(Br)cc1/C=N/N1CCN(c2ccccc2)CC1	-6%[0.501 µM]	20	?	?	-1%	-18%
CCC(C)NCCOCCOc1ccc(Cl)cc1Br (configuration not stated)	2.2µM*	2	2.5µM*	-22%	-17%	-19%
CCN(CC)S(=O)(=O)c1ccc(OC)c(NC(=O)C2CC(=O)N(c3ccc4c(c3)OCCO4)C2)c1 (configuration not stated)	.	0	-18%	-13%	-2%	13%
Cc1ccc(O)c(-c2cc3ccccc3[nH]2)c1	?	0	?	45µM*	3%	?
CC(C)(C)OC(=O)N1CCC(C(=O)Nc2cccc(C(=O)N3CCCCC3)c2)CC1	.	-5	-2%	.	-3%	30%
CC(=O)Oc1ccc2c(c1)C(=O)CCCCCC(=O)O2	.	-6	.	.	-12%	.
O=C(CSc1nnc(-c2ccco2)c(-c2ccco2)n1)Nc1ccccc1	-3%[2.33 µM]	-84*	50µM*	20µM*	19µM*	22µM*
O=C(CC12CC3CC(CC(C3)C1)C2)N/N=C/c1ccncc1	23%[59 µM]	-5	-35%[57.1 µM]	-1%	27µM*	?
O=C1CC(c2ccccc2)Oc2ccc(Cl)cc21 (configuration not stated)	.	9	37%	.	-2%	86%
CC1=CC(=Nc2c(C)n(C)n(-c3ccccc3)c2=O)C=CC1=O	10µM*	.	.	45µM*	.	.
Cc1cccc(NC(=O)CNC(=O)c2ccc3nc[nH]c3c2)c1C	?	?	-27%	50µM*	-11%	-6%
N#Cc1cn(CC(=O)N2CCCc3ccccc32)c2ccccc12	14%[59 µM]	5	-5%	-4%	-1%	21%
Cc1cn([C@H]2C[C@H](O)[C@@H](/C=C/C(=O)NCCC(C)C)O2)c(=O)[nH]c1=O	.	-5	.	.	-8%	.
Cc1cccc(NC(=O)c2ccc(-n3c(C)nnc3C)cc2)c1	3%[59 µM]	.	2%	-1%	.	28%[57 µM]
O=C(O)c1cc(=O)n(Cc2ccccc2)c(=O)[nH]1	16µM*	?	28µM*	?	0%	17%
COc1cccc(N2CCN(c3nc(-c4ccccc4C)cc(=O)[nH]3)CC2)c1	-19%	10	?	?	-9%	?
NC(=O)C[C@@H]1NC(=O)[C@H](CCC(=O)O)NC(=O)c2cc([N+](=O)[O-])cc(I)c2OCC[C@@H](C(N)=O)NC1=O	28µM*	-7	-26%	-35%	-14%	6%
C=CCn1cccc(C(=O)Nc2ccc(Cl)cc2)c1=O	10%	8	14%	9%	-1%	46%
OC(CNCc1ccccc1)c1ccccc1 (configuration not stated)	-5%	4	-13%	6%	-7%	13%
COc1ccccc1N(Cc1cc(=O)[nH]c2ccccc12)C(=O)c1cccc([N+](=O)[O-])c1	.	-13	-15%[11.4 µM]	?	30µM*	-20%
c1ccc(Nc2ccccc2Nc2ccccn2)nc1	?	.	-21%	-7%	-3%	12%
CCOc1ccccc1NC(=O)C1CCN(S(=O)(=O)c2ccc3[nH]c(=O)oc3c2)CC1	?	.	-18%	-7%	.	20%
CC(C)C(NS(=O)(=O)c1ccc2c(c1)oc(=O)n2C)C(=O)NCCc1ccccc1 (configuration not stated)	-31%[59 µM]	.	-10%	-10%	.	40%
CCc1nn(CC(=O)NCCc2ccc(OC)c(OC)c2)c(=O)c2cc3occc3n12	-2%[59 µM]	.	-17%	-23%	.	20%
SMILES	G9a block	PI5P4K alpha inh	JMJD2A Tudor inh	BAZ2B block	PLK1 PBD block	HP1b chromo inh
C[C@]1(c2ccccc2)OC(C(=O)O)=CC1=O	-46%[12.7 µM]	.	.	.	.	.
Cc1ccc(C)c2c1NC(C(=O)O)C1CC=CC21 (configuration not stated)	.	.	20µM*	.	.	22µM*
COc1ccc(/C=N\NC(=O)c2cc(O)c(O)c(O)c2)cc1COc1ccc(C(=O)OCC(C)C)cc1	22µM*	-72*	?	56µM*	0%	-7%
Cc1cc2oc(=O)c(CC(=O)NCCc3ccccc3F)c(C)c2c2occ(C(C)(C)C)c12	-26%[59 µM]	.	-21%	-25%	.	20%
CCN(CC)c1ccc(N=Cc2ccccc2[N+](=O)[O-])cc1	8.9µM*	-5	8.9µM*	3.2µM*	4%	8.9µM*
Cc1cc(OC(C)C(=O)N(Cc2ccc(N(C)C)cc2)Cc2ccco2)ccc1Cl (configuration not stated)	13µM*	.	14µM*	13µM*	.	-27%
CC(OC(=O)CC(C)c1ccccc1)C(=O)Nc1ccc(Cl)cn1 (configuration not stated)	29%	0	32%	27%	-7%	64%
CC(=O)c1ccc(OCC(=O)NCC2(N3CCCCC3)CCCCC2)cc1	-10%	5	-15%	-1%	5%	13%
CN(C)c1cccc(C(=O)Nc2nnc(Cc3ccccc3)s2)c1	40µM*	8	?	-31%	-5%	4%
COc1cc(OC)c(-n2cc(-c3ccc(OC)c(OC)c3)[nH]c2=S)cc1Cl	32µM*	-9	?	-24%	30µM*	-7%
COc1ccccc1N1CCN(CC(O)COCCOc2ccc(Br)cc2)CC1 (configuration not stated)	-10%[59 µM]	-10	?	?	3%	5%
O=C1[C@@H]2Cc3c([nH]c4ccccc34)C(c3ccccc3)N2C(=O)CN1C1CCN(Cc2ccccc2)CC1 (some centres not stated)	79µM*	3	?	32µM*	-9%	-5%
COC(=O)Cc1[nH]nc2c1C(c1cc(OC)c(OC)c(OC)c1)C(C#N)=C(N)O2 (configuration not stated)	3%	-1	-15%	-16%	?	59%
CC(/C=N/NC(=O)c1nnn(-c2nonc2N)c1CN(C)C)=C\c1ccco1	79µM*	-6	-24%	-33%	-14%	-10%
Cc1cc(=O)n2nc(N3CCC(C(=O)Nc4ccc(C)c(Cl)c4)CC3)sc2n1	9%[59 µM]	.	-9%	1%	.	16%
O=[N+]([O-])c1ccc(NC2CCN(Cc3ccccc3)CC2)c([N+](=O)[O-])c1	?	-3	-72%	?	2%	?
COc1ccc(C2N(C(=O)CN3CCCC3)CCCN2S(=O)(=O)c2ccccc2)cc1 (configuration not stated)	-20%	-4	-19%	-13%	0%	-9%

Source: PubChem BioAssay
